13 molecules from PubChem BioAssay can be followed below.

The nature of experiment [1]: stimulators of insulin release from INS-1E, primary screen, cell-based, 5 mM glucose, NPC library (AID 1117329;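 active = compound raises insulin release from rat beta cells at 5 mM glucose, no numeric limit stated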). As to conditions: rat INS-1E insulin secretion, at 10 µM, stronger effect = higher value.
Experiment [2] can be described thus: growth inhibition of GSK3B-pretreated HCT116 cells – cell-based, CellTiter-Glo, 0.2 to 20 µM (AID 1117336;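 active = compounds lowering colon cancer cell viability after pretreatment blocking the GSK3B kinase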). As to conditions: HCT116 viability after GSK3B inhibitor, at 20 µM, stronger effect = higher value.
Experiment [3] is described as follows: inhibition of endothelial tube formation, primary screen, imaging, VEGF stimulated, CD31 staining, tube area, NPC library (AID 1117340;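 active = compound that reduces growth-factor-driven endothelial tube area in a mixed cell culture, no cutoff stated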). As to conditions: VEGF-stimulated ADSC/ECFC co-culture, at 10 µM, stronger effect = higher value.
A short description of experiment [4]: glucagon-like peptide 1 release enhancers, primary assay, NCI-H716 cell line, NPC library (AID 1117341). Particulars: NCI-H716 cells, at 10 µM, stronger effect = higher value.
Experiment [5] in a line: HCT116 colon cancer cell growth inhibition, primary screen, CellTiter-Glo luminescence, NPC library (AID 1117342;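 active = compounds that lower survival of HCT116 colon cancer cells in the luminescence readout, no numeric limit stated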). Particulars: at 20 µM (top of the series). A general note: In ATP-based viability assays light output follows the ATP content of the culture.
The nature of experiment [6]: CellTiter-Glo luminescent readout of SW480 viability loss, NPC library primary (AID 1117343;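 active = compounds that lower viability of the colon cancer cells in the luminescence readout, with no numeric limit stated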). Particulars: CellTiter-Glo luminescence; at 20 µM (top of the series).
Experiment [7] can be described thus: decreased DLD-1 cellular survival, CellTiter-Glo luminescent readout, NPC compound collection, primary HTS (AID 1117346;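 active = compounds that lower survival of DLD-1 colon cancer cells in the luminescence readout, no cutoff given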). Particulars: DLD-1 viability, CellTiter-Glo luminescence; at 20 µM (top of the series).
Experiment [8] concerns the target 6-phosphogluconate dehydrogenase, decarboxylating (Homo sapiens) (UniProt P52209). Briefly: 6PGD enzyme inhibitors, primary screen, biochemical, human, recombinant enzyme, NADPH absorbance (AID 1159550;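 active = at least 20% inhibition of 6-phosphogluconate dehydrogenase activity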). As to conditions: recombinant 6PGD, NADPH absorbance 341 nm; at 10 µM; stronger effect = higher value.
Experiment [9] is described as follows: differential killing of epithelial or mesenchymal cells, primary screen, imaging, PC-3E GFP, TEM4-18 mCherry, co-culture (AID 1345086;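 active = compounds killing one labelled cell type while sparing the other, by normalised counts and ratio limits, not self-fluorescent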;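 as to all read-outs here: cells exposed to compound for 72 h before imaging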;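 as to red/green cell ratio (normalised): normalised mesenchymal count divided by normalised epithelial count so high means epithelial killing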). As to conditions: imaging cell counts, at 1 µM; for red/green cell ratio (normalised): actives lie on both sides, counts scaled to control wells, 1 = unselective.
The nature of experiment [10]: modulation of C. elegans fzo-1 (AID 1259413; call rule not given here;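 also: fzo-1 mutant C. elegans worms in liquid wells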). As to conditions: C. elegans fzo-1 modulator screen, mean read-out; stronger effect = higher value.
Experiment [11] can be described thus: growth inhibition of DIPG glioma cells, dose response, cell-based, SU-DIPG-XIII, MIPE4.0, CellTiter-Glo, qHTS (AID 1347061; cut-off not given, nearly all actives have AC50 up to about 37 µM;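 also: cells exposed to compound for 48 hours before readout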). As to conditions: SU-DIPG-XIII viability, CellTiter-Glo ATP luminescence.
Experiment [12] in a line: growth inhibition of DIPG glioma cells, dose response, cell-based, JHH-DIPG-1, MIPE4.0, CellTiter-Glo, qHTS (AID 1347062; cut-off not given, nearly all actives have AC50 up to about 27 µM;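 also: cells exposed to compound for two days before readout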). Particulars: JHH-DIPG-1 viability, CellTiter-Glo ATP luminescence.
A short description of experiment [13]: growth inhibition of DIPG glioma cells, dose response, cell-based, SU-DIPG-IV, MIPE4.0, CellTiter-Glo, qHTS (AID 1347063; cut-off not given, nearly all actives have AC50 up to about 30 µM;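 also: compound exposure lasted 48 hours before the viability readout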). Particulars: SU-DIPG-IV viability, CellTiter-Glo ATP luminescence.
The mark [14] stands for this setting: measured here: epithelial PC-3E GFP cell survival.
Setting [15] is: measured here: mesenchymal TEM4-18 mCherry cell survival.

Records with an inconclusive call do not appear. Activity calls are given as the source filed them.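 The calls were made as follows, unless noted: active = compound raises GLP1 secretion from the human gut endocrine cells, with no numeric limit stated; inactive = the rest.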

Sequence of 6-phosphogluconate dehydrogenase, decarboxylating (Homo sapiens) (P52209 whole entry, looked up): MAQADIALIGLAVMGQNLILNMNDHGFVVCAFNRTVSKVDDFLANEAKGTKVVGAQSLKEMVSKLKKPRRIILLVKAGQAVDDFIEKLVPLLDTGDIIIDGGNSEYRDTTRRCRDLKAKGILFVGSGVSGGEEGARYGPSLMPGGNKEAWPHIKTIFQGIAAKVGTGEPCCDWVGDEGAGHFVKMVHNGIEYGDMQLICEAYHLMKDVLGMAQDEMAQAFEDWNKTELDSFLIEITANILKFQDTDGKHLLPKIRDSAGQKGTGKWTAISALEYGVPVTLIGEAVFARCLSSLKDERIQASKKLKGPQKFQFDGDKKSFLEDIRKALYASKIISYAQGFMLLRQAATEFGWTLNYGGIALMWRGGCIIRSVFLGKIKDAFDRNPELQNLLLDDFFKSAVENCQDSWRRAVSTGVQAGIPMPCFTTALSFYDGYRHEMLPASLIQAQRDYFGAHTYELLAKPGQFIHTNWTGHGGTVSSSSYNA

A word on the inhibition: it is the relative decrease from the control value, in per cent. Regarding `Cn1c([N+](=O)[O-])cnc1COC(N)=O`, the insulin secretion stimulation in experiment [1] was -4.5% (inactive). Further, in [2], the viability decrease is -8.4% (inactive). Moreover, in [3], the tube area decrease was 6.2% (inactive). Moreover, the GLP1 secretion stimulation in experiment [4] was 0.7% (inactive). Moreover, the inhibition of viability in [5] is -2.4% (inactive). Further, the viability decrease (inhibition) in experiment [6] was -4.9% (inactive); in experiment [7] it was -13.8% (inactive). Also, the inhibition in [8] is -20.2% (inactive). In addition, in experiment [9], the red/green cell ratio (normalised) was 1 (inactive). The normalised cell number in [9] (setting [14]) and in [9] (setting [15]) was 1.01 throughout.
With `Nc1cc(-c2ccncc2)c[nH]c1=O`, in experiment [1], the insulin secretion stimulation was 0.4% (inactive). The viability decrease in experiment [2] is -33.1% (inactive). For the same molecule, in experiment [3], the tube area decrease was -25.6% (inactive). Moreover, in [4], the GLP1 secretion stimulation was 0% (inactive). The inhibition of viability in experiment [5] was -3.67% (inactive). For the same molecule, the viability decrease (inhibition) in experiment [6] is 15% (inactive); in experiment [7] it was -7.5% (inactive). Also, in [8], the inhibition is -7.06% (inactive).
Turning to `O=c1[nH]cnc2nc[nH]c12`, the insulin secretion stimulation in experiment [1] is 0.7% (inactive). In addition, the viability decrease in experiment [2] was -11% (inactive). In experiment [3], the tube area decrease is -3.2% (inactive). In addition, in experiment [4], the GLP1 secretion stimulation is 0.7% (inactive). Besides, the inhibition of viability in experiment [5] is -26.8% (inactive). The viability decrease (inhibition) in experiment [6] was -73% (inactive); in [7], -26.4% (inactive). For the same molecule, in experiment [8], the inhibition was 4.21% (inactive). Moreover, the red/green cell ratio (normalised) in experiment [9] was 1.25 (inactive). Further, the normalised cell number was found to be 0.95 in experiment [9] (setting [14]) and 1.18 in [9] (setting [15]).
For the molecule `NC(=O)c1ccccc1O`, in experiment [1], the insulin secretion stimulation was -0.8% (inactive). Moreover, the viability decrease in [2] is 5.6% (inactive). Further, the tube area decrease in experiment [3] is -13.1% (inactive). Moreover, in experiment [4], the GLP1 secretion stimulation was 0.3% (inactive). Also, the inhibition of viability in [5] was 10.6% (inactive). The viability decrease (inhibition) in [6] was 27.7% (inactive); in [7], 0.25% (inactive). Moreover, the inhibition in experiment [8] was -8.81% (inactive). Further, the red/green cell ratio (normalised) in [9] is 0.96 (inactive). For the same molecule, the normalised cell number in [9] (setting [14]) worked out at 0.98; in experiment [9] (setting [15]), 0.94.
In the case of `CCN1CCCC(OC(=O)C(c2ccccc2)c2ccccc2)C1` (stereo unspecified), the insulin secretion stimulation in experiment [1] is 133% (active). The viability decrease in experiment [2] is 3.4% (inactive). In experiment [3], the tube area decrease was 18.5% (inactive). The GLP1 secretion stimulation in experiment [4] is 1.3% (inactive). Moreover, the inhibition of viability in experiment [5] is 68.8% (active). Besides, the values for the viability decrease (inhibition) in experiment [6] and in experiment [7] were 71.6% (active) and 46.5% (inactive), respectively. In addition, the inhibition in experiment [8] was -9.18% (inactive). Further, the red/green cell ratio (normalised) in experiment [9] is 1.28 (inactive). Besides, the normalised cell number was found to be 0.93 in experiment [9] (setting [14]) and 1.19 in experiment [9] (setting [15]).
For the molecule `COC(=O)[C@@H](N)CS`, the insulin secretion stimulation in [1] is 1.6% (inactive). For the same molecule, the viability decrease in experiment [2] is -1.8% (inactive). For the same molecule, the tube area decrease in [3] was -0.7% (inactive). In addition, the GLP1 secretion stimulation in experiment [4] was 4.1% (inactive). In addition, the inhibition of viability in [5] was 3.2% (inactive). The viability decrease (inhibition) is 17.6% (inactive) in experiment [6] and 23.2% (active) in [7]. Moreover, the inhibition in experiment [8] was 3.23% (inactive).
For `CC1(C)O[C@@H]2C[C@H]3[C@@H]4CCC5=CC(=O)CC[C@]5(C)[C@@]4(F)[C@@H](O)C[C@]3(C)[C@]2(C(=O)CCl)O1`, in experiment [1], the insulin secretion stimulation is -0.7% (inactive). Moreover, in experiment [2], the viability decrease is -39% (inactive). Besides, the tube area decrease in experiment [3] was 10.2% (inactive). The GLP1 secretion stimulation in experiment [4] is -1.7% (inactive). The inhibition of viability in experiment [5] was -4.27% (inactive). For the same molecule, the viability decrease (inhibition) was 9.4% (inactive) in experiment [6] and -22.2% (inactive) in [7]. The inhibition in experiment [8] is 12.4% (inactive).
In the case of `COc1ccc(-c2cc(C(F)F)nn2-c2ccc(S(N)(=O)=O)cc2)cc1F`, the insulin secretion stimulation in experiment [1] was -0.6% (inactive). For the same molecule, the viability decrease in experiment [2] is -65.6% (inactive). Also, in experiment [3], the tube area decrease was 10.3% (inactive). Further, in experiment [4], the GLP1 secretion stimulation is 5.7% (inactive). Besides, the inhibition of viability in [5] was 22.3% (inactive). Moreover, the viability decrease (inhibition) in experiment [6] is 6.3% (inactive); in [7], 1.8% (inactive). In experiment [8], the inhibition was -12.8% (inactive). Besides, the red/green cell ratio (normalised) in experiment [9] is 0.98 (inactive). The results for the normalised cell number in [9] (setting [14]) and in experiment [9] (setting [15]) were 1.12 and 1.1, respectively.
`CN1CCN(C2=Nc3ccccc3Oc3ccc(Cl)cc32)CC1`: the insulin secretion stimulation in experiment [1] is 0.1% (inactive). Moreover, the viability decrease in experiment [2] was -29.5% (inactive). Further, the tube area decrease in experiment [3] was 43.3% (active). Moreover, the GLP1 secretion stimulation in [4] was 1.6% (inactive). Besides, in experiment [5], the inhibition of viability is 30.1% (inactive). Moreover, the viability decrease (inhibition) in [6] is 107% (active); in experiment [7], 85% (active). Moreover, in experiment [8], the inhibition was -14% (inactive). Further, in experiment [10], the mean signal was 262 (inactive). Also, the red/green cell ratio (normalised) in [9] was 0.99 (inactive). In addition, the normalised cell number in [9] (setting [14]) is 1.1; in experiment [9] (setting [15]) it was 1.09.
Take `COc1cccc(OC)c1C(=O)N[C@@H]1C(=O)N2[C@@H]1SC(C)(C)[C@@H]2C(=O)O`: the insulin secretion stimulation in experiment [1] was 0.6% (inactive). The viability decrease in experiment [2] was -3.9% (inactive). Besides, the tube area decrease in experiment [3] was -4.7% (inactive). For the same molecule, the GLP1 secretion stimulation in experiment [4] is -0.3% (inactive). Further, in experiment [5], the inhibition of viability was -7% (inactive). Moreover, the figures for the viability decrease (inhibition) in experiment [6] and in experiment [7] were 17.4% (inactive) and -4.8% (inactive), respectively. Further, in [8], the inhibition is 17.4% (inactive). Further, the red/green cell ratio (normalised) in experiment [9] was 1 (inactive). Also, the results for the normalised cell number in [9] (setting [14]) and in [9] (setting [15]) were 1.16 and 1.15, respectively.
For `CCN(CC)CCNc1ccc(CO)c2sc3ccccc3c(=O)c12`, the insulin secretion stimulation in experiment [1] is 0.6% (inactive). Also, the viability decrease in [2] is 24.4% (inactive). Further, in experiment [3], the tube area decrease is 76% (active). Moreover, in experiment [4], the GLP1 secretion stimulation was 10.2% (inactive). Further, the inhibition of viability in experiment [5] is 78.1% (active). Further, the figures for the viability decrease (inhibition) in experiment [6] and in [7] were 74.7% (active) and 35.6% (inactive), respectively. Also, the inhibition in experiment [8] was 7.31% (inactive). Moreover, the red/green cell ratio (normalised) in experiment [9] is 1.17 (inactive). Besides, the normalised cell number in experiment [9] (setting [14]) turned out to be 0.63; in experiment [9] (setting [15]) it was 0.74.
As usually defined, the AC50 is the concentration at which the activity in the assay is half-maximal. In the case of `CN1CCN(CCCN2c3ccccc3Sc3ccc(Cl)cc32)CC1`, in [1], the insulin secretion stimulation was 3.6% (inactive). Moreover, in [2], the viability decrease is 13% (inactive). In addition, the tube area decrease in experiment [3] was 47.3% (active). Further, the GLP1 secretion stimulation in experiment [4] was 17.2% (inactive). Besides, the inhibition of viability in experiment [5] is 86% (active). In addition, the viability decrease (inhibition) in experiment [6] is 137% (active); in experiment [7], 94.4% (active). Moreover, the inhibition in experiment [8] is 5.8% (inactive). In addition, in experiment [10], the mean signal is 253 (inactive). For the same molecule, in experiment [9], the red/green cell ratio (normalised) is 1.2 (inactive). In addition, the normalised cell number in [9] (setting [14]) came out at 0.97; in experiment [9] (setting [15]), 1.16. The AC50 in experiment [11] was 0.0105 µM (active); in experiment [12] it was 7.43 µM (active); in experiment [13] it was 10.5 µM (active).
For `C[C@]12CCC(=O)C=C1CC[C@@H]1[C@@H]2[C@@H](O)C[C@@]2(C)[C@H]1CC[C@]2(O)C(=O)COP(=O)(O)O`, the insulin secretion stimulation in [1] is 1.8% (inactive). In addition, in [2], the viability decrease was -2.5% (inactive). Also, in experiment [3], the tube area decrease was -8.4% (inactive). In addition, the GLP1 secretion stimulation in experiment [4] was -1% (inactive). Further, the inhibition of viability in [5] was -7.2% (inactive). Besides, the viability decrease (inhibition) in [6] was -5.9% (active); in experiment [7] it was -10.7% (inactive). Also, the inhibition in experiment [8] was 7.31% (inactive).
